Assay results: the OligoGym collection

These sequences were tested against EIF1 (assay: pooled miR-30 sensor sort-seq; sequence = guide strand). Details: shRNA.
Also: reference of the scale not given here.

Row | Sequence | sensor-assay potency score (higher = more potent)
1 | TTGCAGGCAAACTTTTTCTTAA | -0.992
2 | TCAATTACAGTACCATTGCAGG | -1.4
3 | TTTATCGTAATCATCAGCGATC | -0.622
4 | TGTAGCTGAATTACTTCTCCAT | 0.149
5 | AAACTTTTTCTTAAACGCCTTC | -0.311
6 | TCTTTTTATCGTAATCATCAGC | -0.92
7 | TTACTTGCATCAGCAAAGGGGT | -1.07

What follows are sequences tested against EIF2B2 in the same assay as above. Details: shRNA.

Row | Sequence | sensor-assay potency score (higher = more potent)
8 | TTGACTCTTGACATAACGGCAA | -0.00739
9 | TATGTTTAACACACTACTGAAC | -1.15
10 | TAATCTTGAGCACTCTCCGCAC | -0.531
11 | TAACACACTACTGAACCAGAAA | -0.956
12 | TGACTCTTGACATAACGGCAAA | -1.53
13 | TTATGTTTAACACACTACTGAA | -0.666
14 | ATCCTCTCTGACAACTCCGAGC | -1.34
15 | TATGAAATGAGTCTTCTTCATT | -1.13
16 | ATAATCTTGAGCACTCTCCGCA | 0.402
17 | TAGAGTTCACTCATCAGGCGGT | 0.258
18 | TTTAACACACTACTGAACCAGA | -0.372
19 | TCTCTGACAACTCCGAGCCCTT | -1.5

The sequences below were run against EIF3K in the same assay as above. Details: shRNA.

Row | Sequence | sensor-assay potency score (higher = more potent)
20 | ATCTTCTCCACAATGTTCTTGG | -0.584
21 | TACCCTTGAGCAACTTGCCCAC | -0.487
22 | TAAACTTTCGGACAGAGTCTTC | -0.691
23 | TTGATGTGCCTGGTCGATCATG | -1.46
24 | TACAGATGAAGATCTGCCCCGA | 0.0464
25 | TTGCACAGGGTGAAGTCTGTGT | -0.115
26 | TTGGCTACAGATGAAGATCTGC | 0.0721
27 | TATACCTTCCAAGAGGTCCATG | -1.12
28 | TTCTCCACAATGTTCTTGGGTT | -0.486
29 | TTCTTGATGTGCCTGGTCGATC | -1.05
30 | TATTTGCTCATCCACACCTTTA | -1.23
31 | TGATGCTGGACACACTGTCAAA | -1.61

The sequences below were run against EIF3M in the same assay as above. Details: shRNA.

Row | Sequence | sensor-assay potency score (higher = more potent)
32 | TTCAACATCTTTATCATCCTCC | 0.759
33 | AACATCATCAGCTCCAATCTGA | 0.0943
34 | TTGTCCTCTGTGTAACTTCCGA | -0.798
35 | TTTTCTAACTTGATCCAGCTCA | -0.0518
36 | TTGCTTAACAACTGCAGTCTCA | -0.8
37 | TAAAGTAGTCTTAAAAGGGTGT | 0.205
38 | ATCTTCTTCACTGATGTCGATG | -1.42
39 | AACATCTTTATCATCCTCCTTC | 0.329
40 | TGAAGCAGCATCACTCTTCTTA | 0.0165
